PubChem BioAssay (EPA / NIEHS)
“And” between values parts separate entries of the source, which are not always exact repeats. Equal entries are not always repeated. Results filed as inconclusive are left out. Some structures have more than one record in an assay (separate samples or runs), and their calls can disagree. The source made the active and inactive calls. The calls were made as follows: active = hit-call score of the fitted dose curve at least 0.9, where 1 is the maximum; inconclusive = response in the unintended direction; inactive = score below 0.9.

Columns and labels:
[1] = TOX21_p53_BLA_p3_viability: Viability Assessment in the Tox21 HCT-116 p53 Agonism Beta-lactamase Assay, Phase 3 (AID 2283593);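 also: cells exposed to compound for 16 h before reading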
In short: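 HCT-116 cells (4000/well) rested 5 h at 37C, then got DMSO compounds by pin tool (217-fold dilution) for 16 h at 37C, 5% CO2. After the bla read, CellTiter-Glo was added and luminescence read at 30 min, room temperature.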

[2] = target: Cellular tumor antigen p53 (Homo sapiens) (UniProt P04637); experiment: TOX21_p53_BLA_p3_ratio: Tox21 HCT-116 p53 Agonism Beta-lactamase Assay, Ratio, Phase 3 (AID 2283596)
In short: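 Cells were seeded at 4000/well, rested 5 h at 37C, then dosed with DMSO compound solutions (217-fold dilution) for 16 h. CCF4-AM substrate was loaded for 2 h at room temperature, and the 460/530 nm emission ratio was fitted for gain of signal versus DMSO.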

[3] = TOX21_p53_BLA_p4_viability: Viability Assessment in the Tox21 HCT-116 p53 Agonism Beta-lactamase Assay, Phase 4 (AID 2283597);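 also: hits lower the luminescence signal meaning cytotoxicity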
In short: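 Cytotoxicity was inferred from loss of CellTiter-Glo luminescence. HCT116 cells had been dosed with compounds after 5 h plating, incubated 16 h at 37C and 5% CO2, and exposed to the CCF4-AM substrate for 2 h.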

[4] = target: Cellular tumor antigen p53 (Homo sapiens) (UniProt P04637); experiment: TOX21_p53_BLA_p5_ratio: Tox21 HCT-116 p53 Agonism Beta-lactamase Assay, Ratio, Phase 5 (AID 2283599)
In short: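 HCT-116 cells carrying a p53-inducible beta-lactamase reporter were seeded at 4000 cells/well and dosed after 5 h with compound in DMSO (217-fold dilution). After 16 h at 37C, CCF4-AM substrate was added for 2 h, and the 460/530 nm emission ratio was scored as gain-of-signal versus DMSO.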

[5] = target: Cellular tumor antigen p53 (Homo sapiens) (UniProt P04637); experiment: TOX21_p53_BLA_p4_ratio: Tox21 HCT-116 p53 Agonism Beta-lactamase Assay, Ratio, Phase 4 (AID 2283601)
In short: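 HCT116 cells carrying an inducible beta-lactamase reporter were plated at 4000 cells/well, rested 5 h, then exposed to compounds in DMSO (217-fold dilution) for 16 h at 37C. CCF4-AM substrate was loaded 2 h at room temperature; 460/530 nm emission ratio scored gain-of-signal versus DMSO.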

[6] = Tanguay_ZF_120hpf_MORT_legacy: (Legacy) Oregon State University Tanguay Lab 120 Hour Post-fertilization zebrafish Assay for Mortality (AID 2283633);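 as to AC50: fitted as increase in binary mortality versus DMSO negative control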
In short: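 Dechorionated Tropical 5D wild-type zebrafish embryos, one per well from 6 hpf, were statically exposed at 28C in the dark until 120 hpf (0.64% DMSO final). Mortality was scored as present/absent by brightfield microscopy, fitted positively versus DMSO.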

[7] = Tanguay_ZF_120hpf_YSE_legacy: (Legacy) Oregon State University Tanguay Lab 120 Hour Post-fertilization zebrafish Assay for Yolk Sac Edema (AID 2283634);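 as to AC50: actives raise the incidence of yolk sac edema above the DMSO baseline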
In short: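 Tropical 5D wild-type embryos, dechorionated with pronase at 4 hpf, were exposed singly from 6 hpf to 120 hpf under static, sealed, dark conditions at 28C with 0.64% DMSO final. Yolk sac edema was scored present/absent by brightfield microscopy.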

[8] = Tanguay_ZF_120hpf_AXIS_legacy: (Legacy) Oregon State University Tanguay Lab 120 Hour Post-fertilization zebrafish Assay for Body Axis Malformation (AID 2283635);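 as to AC50: potency for an increased fraction of larvae scored with body axis malformation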
In short: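 Tropical 5D wild-type zebrafish embryos, dechorionated with pronase at 4 hpf, were placed singly in wells at 6 hpf and exposed statically to test chemical (0.64% DMSO final) at 28C until 120 hpf, then scored by brightfield for body axis defects.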

[9] = Tanguay_ZF_120hpf_EYE_legacy: (Legacy) Oregon State University Tanguay Lab 120 Hour Post-fertilization zebrafish Assay for Eye Malformation (AID 2283636);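 also: binary presence or absence of eye malformation scored by brightfield in 120 hpf larvae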
In short: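 Static waterborne exposure of dechorionated zebrafish embryos (strain Tropical 5D), 6 to 120 hpf, sealed plates at 28C, 0.64% DMSO vehicle. Eye malformation is scored as a binary endpoint, with gain of signal analysed relative to DMSO.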

[10] = TOX21_p53_BLA_p5_viability: Viability Assessment in the Tox21 HCT-116 p53 Agonism Beta-lactamase Assay, Phase 5 (AID 2283600)
In short: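 Luciferase-coupled ATP quantitation of cells treated for 16 h (37C, 5% CO2) with test chemicals delivered in DMSO via a 217-fold dilution; 4000 cells/well; reagent incubated 30 min at room temperature before luminescence reading.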

Measured: AC50

Cellular tumor antigen p53 (Homo sapiens), sequence (P04637 whole entry, looked up): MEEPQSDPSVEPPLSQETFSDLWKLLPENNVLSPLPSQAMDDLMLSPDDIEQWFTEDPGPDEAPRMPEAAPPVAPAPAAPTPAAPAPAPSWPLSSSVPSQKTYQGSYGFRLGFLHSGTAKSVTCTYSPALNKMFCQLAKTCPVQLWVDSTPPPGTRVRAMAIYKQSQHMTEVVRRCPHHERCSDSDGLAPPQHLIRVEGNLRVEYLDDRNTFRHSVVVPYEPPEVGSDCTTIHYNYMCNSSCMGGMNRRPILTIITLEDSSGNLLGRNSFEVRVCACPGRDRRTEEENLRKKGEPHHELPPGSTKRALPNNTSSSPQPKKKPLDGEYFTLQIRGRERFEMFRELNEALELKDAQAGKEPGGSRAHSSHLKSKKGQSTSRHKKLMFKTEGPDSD

O=C(O)Cc1cc(I)c(Oc2ccc(O)c(I)c2)c(I)c1
inactive: [1] | [6] | [7] | [9]
active: [1] 15.9 µM | [2] 1.64 µM and 8.48 µM | [3] 19 µM and 5.82 µM | [4] 1.95 µM and 16.7 µM | [5] 3.33 µM and 5.61 µM | [8] 0.0871 µM

CCCCCCCCCC(=O)O
inactive: [1] | [2] | [3] | [4] | [5] | [6] | [7] | [8] | [9]

CCN(Cc1cccc(S(=O)(=O)O)c1)c1ccc(C(=C2C=CC(=[N+](CC)Cc3cccc(S(=O)(=O)O)c3)C=C2)c2ccccc2S(=O)(=O)[O-])cc1
inactive: [1] | [2] | [4] | [10] | [5] | [6] | [7] | [8] | [9]
active: [3] 35.5 µM

NCc1cccc(C2CCN(C(=O)c3ccc(C#Cc4ccccc4F)o3)CC2)c1
inactive: [10] | [7] | [8] | [9]
active: [1] 72.2 µM | [2] 86.8 µM | [3] 65.6 µM | [4] 82.9 µM | [5] 84.4 µM | [6] 12 µM

OCCO
inactive: [1] | [2] | [3] | [4] | [10] | [5] | [6] | [7] | [8] | [9]

Clc1ccccc1C(c1ccccc1)(c1ccccc1)n1ccnc1
active: [1] 81.9 µM | [2] 74.1 µM | [3] 34.5 µM and 15.3 µM | [4] 86.2 µM | [5] 60.2 µM and 16.6 µM | [7] 14.6 µM | [8] 14.8 µM
inactive: [1] | [2] | [4] | [6] | [9]

CC/C(=C(/CC)c1ccc(O)cc1)c1ccc(O)cc1
active: [2] 11.8 µM and 14 µM | [3] 46 µM | [4] 17.3 µM and 4.28 µM | [5] 38.3 µM and 8.57 µM | [6] 10.8 µM
inactive: [1] | [3] | [7] | [8]

Cc1ccc2oc(CN(Cc3ccccc3)C(=O)Nc3c(F)cc(F)cc3F)c(-c3ccc(Cl)cc3)c2c1
inactive: [1] | [2] | [3] | [4] | [10] | [5] | [6] | [7] | [8] | [9]

CC(C)(C)c1cc(/C=C2\SC(N)=NC2=O)cc(C(C)(C)C)c1O
active: [3] 84.4 µM | [4] 90.1 µM | [10] 76.4 µM | [5] 62.3 µM | [6] 25.5 µM
inactive: [1] | [2] | [7] | [9]

Cc1c2ccccc2c(C)c2c1ccc1ccccc12
inactive: [1] | [3] | [4] | [6] | [7] | [8] | [9]
active: [1] 61.5 µM | [2] 29.5 µM and 52.5 µM | [3] 56.3 µM | [4] 41.7 µM | [5] 43.2 µM and 30.5 µM

CN(C)c1ccc(C(=C2C=CC(=[N+](C)C)C=C2)c2ccc(N(C)C)cc2)cc1
active: [1] 56.6 µM and 17.3 µM and 20.4 µM | [2] 9.02 µM and 31.5 µM and 8.23 µM | [3] 28.8 µM and 20.6 µM and 14.3 µM | [4] 47.3 µM and 34 µM and 25.4 µM | [10] 46.1 µM and 27 µM and 14.5 µM | [5] 52.5 µM and 51.7 µM and 30.8 µM | [6] 0.577 µM
inactive: [8]

CCCCCCCCOC(=O)c1cc(O)c(O)c(O)c1
active: [1] 67.9 µM | [2] 36.8 µM | [3] 32.9 µM | [4] 63.3 µM | [10] 42.6 µM | [5] 62.6 µM | [6] 8.13 µM
inactive: [7] | [8] | [9]

c1ccc2n[nH]nc2c1
inactive: [1] | [2] | [3] | [4] | [5] | [6] | [7] | [8] | [9]

CC(C)(C)c1csc(-c2cc3cc(OCc4ccccc4CC(=O)O)ccc3o2)n1
inactive: [10] | [7] | [8] | [9]
active: [1] 46.1 µM | [2] 27.9 µM | [3] 46.1 µM | [4] 47 µM | [5] 49.9 µM | [6] 25.9 µM

COc1cc(C(=O)NC2CCN(C)CC2)ccc1Nc1ncc2c(n1)N(C1CCCC1)CC(F)(F)C(=O)N2C
inactive: [7]
active: [1] 55.2 µM | [2] 70.1 µM | [3] 42.9 µM | [4] 0.00396 µM | [10] 68.8 µM | [5] 0.00404 µM | [6] 24.4 µM | [8] 9.69 µM | [9] 10.1 µM

COc1ccc2cc(S(=O)(=O)N[C@H](CC(=O)N[C@H](Cc3ccc(CN4[C@H](C)CCC[C@@H]4C)cc3)C(=O)N(C)C(C)C)c3ccc4c(c3)OCO4)ccc2c1
inactive: [2] | [6] | [7] | [8] | [9]
active: [1] 84.8 µM | [3] 60.6 µM | [4] 71.9 µM | [10] 56.7 µM | [5] 72.1 µM

CCCCCCCCCCCC[N+](C)(C)C
inactive: [1] | [4] | [6] | [7] | [8]
active: [1] 85.3 µM | [2] 21 µM and 16 µM and 46.1 µM | [3] 83.2 µM and 46 µM and 46.1 µM | [4] 33.3 µM | [5] 37.4 µM and 17.3 µM and 46.4 µM

CCCCCCCCOc1ccc(C(=O)c2ccccc2)c(O)c1
inactive: [1] | [2] | [3] | [4] | [10] | [5] | [6] | [7] | [8] | [9]

NC(=O)c1nc(-c2cccc(-c3cc(F)ccc3OCC(F)(F)C(F)(F)F)c2)n[nH]1
inactive: [6]
active: [1] 74 µM | [2] 87.4 µM | [3] 70.5 µM | [4] 86.6 µM | [10] 72.7 µM | [5] 86.3 µM | [7] 26.8 µM | [8] 25.9 µM | [9] 9.38 µM

O=C1CCC(C2CCCCC2)CC1
inactive: [1] | [2] | [3] | [4] | [10] | [5] | [6] | [7] | [8] | [9]

CCN(Cc1cccnc1)C(=O)c1cccc(Cl)c1[C@]1(C)C(=O)N(Cc2ccc(OC)cc2OC)c2ccc(Cl)cc21
active: [2] 40.9 µM | [4] 52.1 µM | [5] 44.5 µM | [6] 6.06 µM
inactive: [1] | [3] | [7] | [8]

CO[C@H]1/C=C/O[C@@]2(C)Oc3c(C)c(O)c4c(O)c(c(/C=N/N5CCN(C)CC5)c(O)c4c3C2=O)NC(=O)/C(C)=C\C=C\[C@H](C)[C@H](O)[C@@H](C)[C@@H](O)[C@@H](C)[C@H](OC(C)=O)[C@@H]1C
inactive: [1] | [2] | [3] | [4] | [5] | [6] | [7] | [8] | [9]

CC(=O)N1CCN(c2ccc(OC[C@H]3CO[C@](Cn4ccnc4)(c4ccc(Cl)cc4Cl)O3)cc2)CC1
active: [1] 46.1 µM | [2] 58.3 µM | [3] 58.7 µM | [4] 46.1 µM | [5] 44.3 µM
inactive: [1] | [2] | [3] | [4] | [5] | [6] | [7] | [8]

Cc1ccc(C(C)C)cc1
inactive: [1] | [2] | [3] | [4] | [5] | [6] | [7] | [8]

Cc1cc(F)ccc1-c1cc(N2CC[C@@H](O)[C@H]2CO)ncc1N(C)C(=O)C(C)(C)c1cc(C(F)(F)F)cc(C(F)(F)F)c1
active: [1] 30.7 µM | [2] 45.3 µM | [3] 27.3 µM | [4] 36 µM | [5] 26.4 µM
inactive: [6] | [7] | [8] | [9]

Cc1ncc(CO)c(CO)c1O
inactive: [1] | [2] | [3] | [4] | [10] | [5] | [6] | [7] | [8] | [9]

CN1C(=O)N(c2ccccc2Br)Cc2cnc(Nc3ccc4c(c3)OCC(CO)O4)nc21 (stereo not given)
inactive: [1] | [10] | [6]
active: [2] 13.8 µM | [3] 46.1 µM | [4] 13.6 µM | [5] 14.2 µM | [7] 3.4 µM | [8] 2.03 µM | [9] 3.44 µM

O=c1c(-c2ccc(O)cc2)coc2cc(O)cc(O)c12
inactive: [1] | [2] | [3] | [4] | [10] | [5] | [7] | [8] | [9]
active: [6] 26.1 µM
